The other results are listed elsewhere or left out. A number with no mark means an inactive call. Calls of active or inactive are those of the source.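 How the source made its calls: active means cytotoxicity above 50% in each of four replicates; inactive means the rest.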
Test: viability loss in mouse AML12 liver cells – cell-based, single concentration, cytotoxicity control for hepatic lipid droplet formation project, confirmation (AID 463219);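 further: compound exposure lasted overnight at 37 °C before the ATP read; 0% = DMSO-treated cells and 100% = wells with no cells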
Conditions: AML12 mouse hepatocyte viability, ATP luminescence; at 50 µM; stronger effect = higher value; cells loaded with 100 µM oleic acid

Structure (SMILES): CCCc1ccc(-c2csc(NC(=O)Cc3cccs3)n2)cc1
- cytotoxicity: 14%

Structure (SMILES): CCOc1ccc(CCNC(=O)Nc2ccccc2)cc1OCC
- cytotoxicity: 12.3%

Structure (SMILES): Cc1ccc(N2C(=O)C(NC(=O)c3c(F)cccc3F)(C(F)(F)F)C3=C2CC(C)(C)CC3=O)cc1 (stereo not drawn)
- cytotoxicity: 13.2%

Structure (SMILES): CCCN(CCC)c1ccc(C(O)c2nnc(-c3ccccc3)o2)cc1 (stereo not drawn)
- cytotoxicity: 6.65%

Structure (SMILES): O=C1Nc2ccc(Br)cc2/C1=N/N=C/C1=C(N2CCOCC2)C(=C\c2ccccc2)/CC1
- cytotoxicity: -0.325%

Structure (SMILES): CCOc1ccc(CCNC(=O)CCc2nnc3ccc(N4CCCC4)nn23)cc1OCC
- cytotoxicity: 2.1%

Structure (SMILES): COc1ccc(Cl)cc1NC(=O)CN(C)C(=O)CCCc1c[nH]c2ccccc12
- cytotoxicity: 22.5%

Structure (SMILES): Cn1c(=O)[nH]c(=O)c2c1nc(N1CCN(C(c3ccccc3)c3ccccc3)CC1)n2CCO
- cytotoxicity: 77.5% (active)

Structure (SMILES): COc1ccc(C(C(=O)NC(C)(C)C)N(Cc2ccc(F)cc2)C(=O)CCC(=O)Nc2cc(C)on2)cc1 (stereo not drawn)
- cytotoxicity: 10.5%

Structure (SMILES): Cc1cc(C(=O)NC2CCCc3c2cnn3-c2cccc(C)c2C)c(C)o1 (stereo not drawn)
- cytotoxicity: 14.5%

Structure (SMILES): Cc1cc(NC(=O)CSc2nc(C(C)C)nc3sc4c(c23)CCC(C)C4)no1 (stereo not drawn)
- cytotoxicity: 10.1%

Structure (SMILES): COc1ccc(/C=C(\NC(=O)c2ccc(OCC(C)C)cc2)C(=O)OCc2ccco2)cc1
- cytotoxicity: 7.73%

Structure (SMILES): COc1cccc(/C=C(/CC(=O)Nc2ccc(N3CCOCC3)cc2)c2nc3ccccc3s2)c1
- cytotoxicity: 9.53%

Reference: PubChem BioAssay AID463219 (Sanford-Burnham Center for Chemical Genomics, 2010)
